# PubChem BioAssay (NCATS)
# “And” between values parts separate entries of the source, which are not always exact repeats. Equal entries are not always repeated. Results filed as inconclusive are left out. A number with no mark means an inactive call. Calls come from the whole dose curve; as a rule, active = well fitted activation curve with a large enough effect; inconclusive = small, poorly fitted or top-dose-only effect; inactive = no such curve, though single readings can be large or run the other way.
# Biological target: Cellular tumor antigen p53 (Homo sapiens) (UniProt P04637)
# Assay: Primary qHTS for small molecule compounds that upregulate eGFP-tagged delta133p53alpha (in N-terminal) cells. (AID 2060322);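 note: series mostly up to about 56 µM; 0% = DMSO vehicle and 100% = reference activator; nearly all actives have a fitted effect of over 75% in size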
# Details: NCI-H358 eGFP-delta133p53alpha fluorescence, 24 h; activation: hits give high values
# Outline: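 NCI-H358 cells pre-induced 24 h with 10 ng/ml doxycycline to express N-terminal eGFP-delta133p53alpha, then dosed 24 h at 37C without doxycycline; fixed, Hoechst-stained, GFP intensity by laser scanning cytometry, normalized to DMSO (0%) and 57.5 uM 5-azacytidine (100%).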
# Chain of Cellular tumor antigen p53 (Homo sapiens) (P04637 whole entry, looked up): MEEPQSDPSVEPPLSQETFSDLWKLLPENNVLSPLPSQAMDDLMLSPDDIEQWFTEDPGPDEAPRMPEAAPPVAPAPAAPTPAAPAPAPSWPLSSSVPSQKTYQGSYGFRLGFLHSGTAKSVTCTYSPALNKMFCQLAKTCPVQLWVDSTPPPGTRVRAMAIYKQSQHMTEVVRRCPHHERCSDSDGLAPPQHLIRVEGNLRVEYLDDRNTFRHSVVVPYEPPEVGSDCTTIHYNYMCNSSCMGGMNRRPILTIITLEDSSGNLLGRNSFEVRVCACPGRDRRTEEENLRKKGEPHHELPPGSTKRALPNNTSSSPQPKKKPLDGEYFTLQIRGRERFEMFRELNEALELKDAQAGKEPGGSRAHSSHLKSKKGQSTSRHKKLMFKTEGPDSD
row,SMILES,activation
1,CN(C)CCN1C(=O)c2ccccc2N(C)c2ccccc21,7.34%
2,Nc1ccncc1N,21.8%
3,O=C(NCN1CCOCC1)c1cnccn1,-15.3%
4,COc1nc(N)nc2c1ncn2[C@@H]1O[C@H](CO)[C@@H](O)[C@@H]1O,-17.5% and 19.2%
5,COc1ccc2ccc(=O)oc2c1CC=C(C)C,-15%
6,CCOC(=O)N[C@@H]1CC[C@@H]2[C@@H](C1)C[C@H]1C(=O)O[C@H](C)[C@H]1[C@@H]2C=Cc1ccc(-c2cccc(F)c2)cn1,8.14%
7,CC(C)C[C@@H](N)C(=O)O,-14.2%
8,O=C(O)c1cc(=O)c2ccccc2o1,2.51%
9,NC(=O)N1c2ccccc2CC(=O)c2ccccc21,19.2% and 34.6%
10,O=c1ccc2ccccc2o1,9.21%
11,O=C(Cn1ccnc1[N+](=O)[O-])NCc1ccccc1,-10.9%
12,CON=C(C(=O)N[C@@H]1C(=O)N2C(C(=O)OCOC(=O)C(C)(C)C)=C(C=Cc3scnc3C)CS[C@H]12)c1csc(N)n1,-6.48%
13,C[C@@H]1O[C@@H](OC[C@H]2O[C@@H](Oc3c(-c4ccc(O)c(O)c4)oc4cc(O)cc(O)c4c3=O)[C@H](O)[C@@H](O)[C@@H]2O)[C@H](O)[C@H](O)[C@H]1O,-29.9%
14,OC[C@@H](O)[C@H](O)[C@H](O)[C@@H](O)CO,-3.35% and 22.6%
15,NC(=O)CC[C@@H](N)C(=O)O,1.69%
16,C[C@@H]1C[C@H]2[C@@H]3CCC4=CC(=O)C=C[C@]4(C)[C@@]3(F)[C@@H](O)C[C@]2(C)[C@H]1C(=O)CO,0.837%
17,NC(=O)c1ncn([C@@H]2O[C@H](CO)[C@@H](O)[C@@H]2O)c1O,-3.98%
18,CC(=O)N[C@@H](Cc1ccc(O)cc1)C(=O)O,0.837%
19,Nc1nc(N)c(-c2ccccc2)s1,-14.1%
20,Cc1ccc([C@@H]2O[C@H](CO)[C@@H](O)[C@H](O)[C@@H]2O)cc1Cc1ccc(-c2ccc(F)cc2)s1,-12.3%
21,C[n+]1c2cc(N)ccc2cc2ccc(N)cc21 (tested in a mixture with another compound),-29.9%
22,NS(=O)(=O)Cc1noc2ccccc12,10.9%
23,CCN(CC)CCOC(=O)C(Cc1cccc2ccccc12)CC1CCCO1 (stereo not drawn),-0.837%
24,CC(=O)O[C@H]1C[C@@H]2CC[C@H]3[C@H]4C[C@H]([N+]5(C)CCCCC5)[C@@H](OC(C)=O)[C@@]4(C)CC[C@@H]3[C@@]2(C)C[C@H]1N1CCCCC1,-4.56%
25,COc1cc2nc(N3CCN(C(=O)C4CCCO4)CC3)nc(N)c2cc1OC (stereo not drawn),1.69% and 38.8%
26,Nc1c2c(nc3c1CCC3)CCCC2,-11.7%
27,COCCCCC(=NOCCN)c1ccc(C(F)(F)F)cc1,8.31%
28,O=C(Cn1ccnc1[N+](=O)[O-])NCCO,-9.21%
